Source: PubChem (National Center for Advancing Translational Sciences (NCATS))
TbPYK inhibitor: T. brucei pyruvate kinase inhibition; TbPYK enzyme, Kinase-Glo Plus ATP luminescence, 45 min; Potency, µM (titrated, usually from 76.8 µM), without a hit: top-dose activity, negative = inhibition, usual class: inhibitors; actives 0.12% (n = 410,000); AID 624173; further: potency means the concentration at half of the fitted maximal effect; nearly all actives have a fitted effect of over 50% in size
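Glycolytic pyruvate kinase of T. brucei was incubated with substrate, test compound and 130 uM ADP for 45 minutes at room temperature. Luminescent Kinase-Glo Plus signal was measured after 10 minutes.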
RE007 growth inh: less growth of the S. pombe RE007 Vpr strain | S. pombe RE007 Vpr strain, BacTiter-Glo ATP luminescence, 24 h | actives 0.21% (n = 360,000) | Potency, µM (titrated, usually from 92.2 µM), for the others: at the top dose activity change, negative = less growth, actives largely listed as inhibitors; active means well fitted falling curve with a large enough effect; inconclusive means small, poorly fitted or top-dose-only effect; inactive means no such curve, though single readings can be large or run the other way; further: potency means the concentration at half of the fitted maximal effect; nearly all actives have a fitted effect of over 50% in size
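Fission yeast RE007 carrying one integrated HIV-1 vpr copy, seeded at OD 0.01 in PMG+AL medium with 23 nL pinned compound. Grown 24 h at 30 degrees; viability read by BacTiter-Glo luminescence after 5 min.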
FBPA Giardia inh: Giardia lamblia aldolase inhibition; AID 2451; A8B2U2; Potency, µM (series often up to 59.6 µM), for inactives: at the highest dose activity, negative = inhibition, hits mostly inhibitors; actives 0.71% (n = 290,000); purified Giardia FBPA; further: potency means the concentration at half of the fitted maximal effect; nearly all actives have a fitted effect of over 55% in size
Target sequence (A8B2U2 whole entry, looked up): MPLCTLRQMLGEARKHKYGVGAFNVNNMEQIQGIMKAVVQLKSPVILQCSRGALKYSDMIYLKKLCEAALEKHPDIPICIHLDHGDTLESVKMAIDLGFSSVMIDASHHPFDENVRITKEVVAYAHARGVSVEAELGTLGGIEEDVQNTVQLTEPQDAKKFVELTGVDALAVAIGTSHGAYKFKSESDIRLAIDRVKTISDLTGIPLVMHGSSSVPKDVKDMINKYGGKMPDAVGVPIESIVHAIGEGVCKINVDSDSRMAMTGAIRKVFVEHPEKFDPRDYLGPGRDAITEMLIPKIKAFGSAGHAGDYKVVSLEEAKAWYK
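Giardia FBPA (40 nM reagent) was preincubated 10 min at RT with compound (up to 57.5 uM final), then substrate plus GAPDH/TPI/NAD/arsenate coupling system with diaphorase/resazurin was added; resorufin fluorescence (525/598 nm) was read after 20 min.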
HCMV antiviral: inhibitors of human cytomegalovirus; HFF cells, HCMV-luciferase reporter, 72 h; stronger effect = lower value; activity change, negative = inhibition, % at 57.5 µM; actives 4.5% (n = 410,000); AID 1259415; in the data active means activity change below about -60%; inconclusive means no clear call, values can overlap the other calls; inactive means above about -39%
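Cell-based, HFFs, 1000 cells/well, 16 h 37C; cpds in DMSO + HCMV-luc, MOI 1 PFU/cell; 72 h 37C; OneGlo luminescence after 5 min RT; norm. to buffer vs Salinomycin 10uM.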
Sm TGR block: inhibitors of Schistosoma mansoni thioredoxin glutathione reductase. actives 3% (n = 360,000). AID 485364. purified TGR, DTNB reduction, TNB absorbance 405 nm. Potency, µM (top dose mostly 114 µM), inactives show top-dose activity change, negative = inhibition, usual class: inhibitors. Q962Y6; further: potency means the concentration at half of the fitted maximal effect; nearly all actives have a fitted effect of over 60% in size
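First, TGR (20 nM dispensed) and NADPH were mixed with compound. Second, a 15 min room-temperature incubation followed. Third, further NADPH and then DTNB were added to start the reaction. Finally, TNB absorbance was monitored kinetically.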
FMDV inh: blocks foot and mouth disease virus; FMDV antiviral cell-based qHTS; Potency, µM (highest dose often 57.9 µM), inactives show at the top dose activity change, negative = inhibition, usual class: inhibitors; actives 1.2% (n = 410,000); calls by dose curve; tested in HEK293T cells; further: read-out not given here; potency means the concentration at half of the fitted maximal effect; nearly all actives have a fitted effect of over 45% in size
Numbers without * were called inactive; ? = inconclusive; . = not tested or not shown. The list is not random: actives were taken first. Their share in the collection is about 7.7%. Unless noted, the call rests on the fitted dose curve; in most records, active means well fitted curve in the direction sought with a large enough effect; inconclusive means small, poorly fitted or top-dose-only effect, or another doubt; inactive means no such curve, though single readings can be large; an effect the other way counts as inactive or inconclusive. On the % scale 0 is the no-effect control and ±100 the full control effect.

SMILES	TbPYK inhibitor	RE007 growth inh	FBPA Giardia inh	HCMV antiviral	Sm TGR block	FMDV inh
Cc1c(Cl)cccc1Nc1n[nH]c(=S)s1	?	23%	.	-66*	.	-3%
Oc1ccccc1-c1n[nH]c(-c2ccccc2O)n1	8%	?	.	-96*	.	-3%
O=C(c1cc(Cc2n[nH]c(=O)c3ccccc23)ccc1F)N1CCN(C(=O)C2CC2)CC1	4%	.	.	.	.	.
Cc1cc2c(c(-c3ccc(Cl)cc3)c1)OC(CNC(=O)CCC(=O)N(C)C)C2 (stereo not given)	.	.	.	.	.	-1%
CN(CC(=O)Nc1ccccc1C(F)(F)F)Cc1c(O)ccc2ccccc12	5%	-16%	-22%	4	1µM*	-11%
Cc1ccc(N2C(=O)[C@@H]3[C@H](C2=O)[C@H]2C=CC=NN2[C@@H]3C(=O)Nc2ccccc2)cc1	-6%	-12%	?	125	?	20%
CCCc1c(-c2ccc(Cl)cc2)ncn1Cc1ccccc1OC	0%	-16%	.	-3	.	?
Cc1nc(N)nc(N)c1CCCc1ccc(Cl)c(Cl)c1	1%	-6%	.	-87*	.	-9%
CC(=O)Nc1ccc(N(C(=O)c2cnccn2)C(C(=O)NC2CCCCC2)c2ccc(O)cc2)cc1 (stereo not given)	-3%	-2%	-3%	17	16µM*	.
CCCSc1cc(NCCOC(C)=O)c([N+](=O)[O-])c2nonc12	-4%	-6%	?	-28	-3%	0%
CCOC(=O)CC(=O)CSc1ccc2nnc(-c3cccc(F)c3)n2n1	-6%	-2%	9%	-24	-6%	-9%
Cc1cccn2c(=O)c(C=O)c(Cl)nc12	-2%	-12%	-29%	-88*	6.3µM*	32µM*
O=C(Nc1cc2c(cc1Cl)-c1ccc([N+](=O)[O-])cc1C2=NO)C(F)(F)F	3%	?	.	.	.	-3%
Cc1ccc(Nc2nc3c(S(=O)(=O)c4ccccc4)nnn3c3ccsc23)c(C)c1	2%	.	.	14	-13%	3%
Cc1nc2nc(SCC(=O)NCc3ccccc3)nn2c(C)c1Cc1ccccc1	-1%	.	.	-16	17%	2%
Cc1ccc(CNC(=O)CS(=O)Cc2nc(-c3ccccc3C)oc2C)cc1 (stereo not given)	-11%	-3%	6%	23	45µM*	-7%
COc1ccc(COc2cc(-c3cccc(OC)c3)nc3ccc(NC(=O)c4ccccc4)cc23)cc1	-6%	12%	0%	-26	0%	?
O=[N+]([O-])C(/C=C(\Cl)[N+](=O)[O-])=C1N(Cc2ccc(Cl)nc2)CCN1Cc1ccc(Cl)nc1	-11%	-4%	-12%	-25	-34%	.
Cc1[nH]nc2c1C(c1ccc(F)cc1)N(Cc1ccccc1)C2=O (stereo not given)	.	.	.	-39	.	.
CCc1ccc(-c2nc(CSCC(=O)NC3CC3)c(C)o2)cc1	-3%	6%	-3%	-74*	-15%	-16%
O=C(Cn1ncc2c3ccccc3n(Cc3cccc(Cl)c3)c2c1=O)NCc1cccs1	-5%	.	.	4	5%	-1%
COc1ccc(C2c3c(-c4ccccc4O)n[nH]c3C(=O)N2CCc2ccccc2)cc1 (stereo not given)	-5%	.	.	-67*	7%	-25%
Cc1ccc(NC(=O)CCl)cc1S(=O)(=O)N1CCCCCC1	1%	1%	-3%	-98*	7.9µM*	22µM*
O=S(=O)(c1ccc(NC(=S)Nc2ccccc2)cc1)N1CCOCC1	12%	5%	-16%	-27	45µM*	29%
OCc1ccc(O)c2ncccc12	-4%	-13%	?	-98*	22µM*	-24%
CN(C)C(CNc1ncnc2sc3c(c12)CCCCC3)c1ccco1 (stereo not given)	-2%	-1%	0%	-68*	?	?
CCn1c(SCC(=O)c2ccc(Cl)cc2)nnc1-c1ccoc1C	-21%	-16%	-13%	14	25µM*	-4%
Cc1cccc(OCc2nc(C#N)c(NCc3ccccc3Cl)o2)c1	-2%	.	.	26	3%	11%
